Data as given in the supplement of paper PMC10849652.
Targets with a hit are over-represented here; the source holds about 7,900 in all. About 0.6% of all pairs of compound and target were hits. Unmarked numbers belong to inactive results.

Tests used:
Test in all cases: log2 fold change, soluble protein after heating vs DMSO (PISA); higher = thermal stabilisation; K562 cells, 10 uM, 30 min; active = over 0.2 and 3.5 SD of the protein, either way, in both replicates (recomputed)
[1] = compound: C#Cc1cccc(Nc2ncnc3cc(OCCOC)c(OCCOC)cc23)c1 [erlotinib]
Outline: (§1)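 For each measurement, 10 μM compound was applied for 30 min to K562 cells at 2×10^6 cells/mL. Aliquots were heated for 3 min across 48°C-58°C, pooled, and extracted in PBS with 0.5% NP-40 at 4°C; the supernatant after 21,000xg for 90 min was soluble protein. This was quantified by TMTpro 16plex LC-MS/MS with channel sums equalised, and thermal stability was reported relative to control samples from duplicates, on a log2 fold-change scale.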

[2] = compound: C/C(=N\NC(=O)C1=CC(=CC=C1)S(=O)(=O)N2CCOCC2)/C3=C(C=CC(=C3)Cl)O
Outline: as §1

[3] = compound: C1=CC(=C(C=C1Cl)C2=NC3=NC=CN=C3C(=N2)NC4=CC=NC=C4)F
Outline: as §1

[4] = compound: C1=CC(=CC=C1C2=NC3=C(N2)C=C(C=C3)C(=O)N)OC4=CC=C(C=C4)Cl
Outline: as §1

[5] = compound: C1=CC2=C(C=CC(=C2)/C=C\3/C(=O)NC(=NCC4=CC=CS4)S3)N=C1
Outline: as §1

[6] = compound: C1=CC2=NC=CN=C2C=C1/C=C/3\C(=O)NC(=O)S3
Outline: as §1

[7] = compound: C1=CC=C(C=C1)C2=NC(=C(N2)C3=CC=NC=C3)C4=CC(=C(C=C4)Cl)O
Outline: as §1

[8] = compound: C1=CC=C2C(=C1)C3=NNC4=CC=CC(=C43)C2=O
Outline: as §1

[9] = compound: C1CCN(C1)C(=O)NC2=CC=CC(=C2)NC3=NC=C(C(=N3)NCCC4=CN=CN4)Br
Outline: as §1

[10] = compound: C1CN(CCC1(CC2=CC=C(C=C2)Cl)N)C3=NC=NC4=C3C=CN4
Outline: as §1

Chain of UniProt Q8NCC3 (Q8NCC3 whole entry, looked up): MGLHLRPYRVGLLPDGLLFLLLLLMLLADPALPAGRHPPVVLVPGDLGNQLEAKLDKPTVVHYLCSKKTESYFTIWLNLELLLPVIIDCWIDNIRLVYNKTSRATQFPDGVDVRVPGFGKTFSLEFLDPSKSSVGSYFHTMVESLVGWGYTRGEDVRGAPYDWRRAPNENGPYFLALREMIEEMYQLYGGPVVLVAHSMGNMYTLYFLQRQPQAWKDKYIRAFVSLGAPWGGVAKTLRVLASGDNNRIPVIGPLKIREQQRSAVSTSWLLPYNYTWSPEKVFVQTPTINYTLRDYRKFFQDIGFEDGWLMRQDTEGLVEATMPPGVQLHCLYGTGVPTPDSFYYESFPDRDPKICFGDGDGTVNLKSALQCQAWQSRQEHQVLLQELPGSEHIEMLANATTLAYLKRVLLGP
Chain of UniProt P53801 (P53801 whole entry, looked up): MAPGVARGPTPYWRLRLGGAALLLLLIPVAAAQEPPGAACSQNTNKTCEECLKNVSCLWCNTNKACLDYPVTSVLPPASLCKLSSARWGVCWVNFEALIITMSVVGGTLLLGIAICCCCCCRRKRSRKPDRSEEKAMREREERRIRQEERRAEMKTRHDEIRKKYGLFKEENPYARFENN
Chain of UniProt O00329 (O00329 whole entry, looked up): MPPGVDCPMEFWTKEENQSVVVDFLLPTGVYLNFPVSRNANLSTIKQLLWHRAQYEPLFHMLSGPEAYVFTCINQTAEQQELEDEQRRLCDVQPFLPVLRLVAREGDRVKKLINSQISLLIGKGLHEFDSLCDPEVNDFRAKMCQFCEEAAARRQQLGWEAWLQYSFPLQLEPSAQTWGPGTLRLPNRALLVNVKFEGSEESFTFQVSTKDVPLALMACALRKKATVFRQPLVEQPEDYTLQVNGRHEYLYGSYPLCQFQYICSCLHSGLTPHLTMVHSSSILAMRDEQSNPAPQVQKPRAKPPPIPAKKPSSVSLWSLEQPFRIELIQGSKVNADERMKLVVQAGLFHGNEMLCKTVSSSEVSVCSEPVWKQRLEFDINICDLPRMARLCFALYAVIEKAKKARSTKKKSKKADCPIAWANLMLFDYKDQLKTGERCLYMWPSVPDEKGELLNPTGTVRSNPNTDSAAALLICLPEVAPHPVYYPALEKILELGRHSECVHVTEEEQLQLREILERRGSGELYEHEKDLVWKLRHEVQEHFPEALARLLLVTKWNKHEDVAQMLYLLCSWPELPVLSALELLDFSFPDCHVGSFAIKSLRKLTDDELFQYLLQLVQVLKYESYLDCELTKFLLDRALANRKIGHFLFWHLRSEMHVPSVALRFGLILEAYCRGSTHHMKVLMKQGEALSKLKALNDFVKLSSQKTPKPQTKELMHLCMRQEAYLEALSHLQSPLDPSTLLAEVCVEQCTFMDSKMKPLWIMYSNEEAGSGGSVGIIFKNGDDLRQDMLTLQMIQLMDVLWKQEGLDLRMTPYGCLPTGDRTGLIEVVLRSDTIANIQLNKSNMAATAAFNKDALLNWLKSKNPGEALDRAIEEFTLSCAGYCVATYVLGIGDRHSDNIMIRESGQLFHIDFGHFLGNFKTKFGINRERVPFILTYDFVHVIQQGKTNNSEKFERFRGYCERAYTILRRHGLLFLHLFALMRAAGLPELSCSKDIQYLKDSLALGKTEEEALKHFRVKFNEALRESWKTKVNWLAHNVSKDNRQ
Chain of UniProt O00628 (O00628 whole entry, looked up): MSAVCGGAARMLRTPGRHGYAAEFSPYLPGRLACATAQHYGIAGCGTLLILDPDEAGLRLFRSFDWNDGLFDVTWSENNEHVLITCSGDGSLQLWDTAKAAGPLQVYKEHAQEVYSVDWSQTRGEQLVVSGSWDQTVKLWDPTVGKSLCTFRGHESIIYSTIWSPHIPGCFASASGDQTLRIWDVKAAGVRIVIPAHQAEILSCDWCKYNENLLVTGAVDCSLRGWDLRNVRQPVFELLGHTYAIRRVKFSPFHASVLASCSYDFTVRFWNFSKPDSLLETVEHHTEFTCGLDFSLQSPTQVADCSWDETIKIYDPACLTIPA
Chain of UniProt O15162 (O15162 whole entry, looked up): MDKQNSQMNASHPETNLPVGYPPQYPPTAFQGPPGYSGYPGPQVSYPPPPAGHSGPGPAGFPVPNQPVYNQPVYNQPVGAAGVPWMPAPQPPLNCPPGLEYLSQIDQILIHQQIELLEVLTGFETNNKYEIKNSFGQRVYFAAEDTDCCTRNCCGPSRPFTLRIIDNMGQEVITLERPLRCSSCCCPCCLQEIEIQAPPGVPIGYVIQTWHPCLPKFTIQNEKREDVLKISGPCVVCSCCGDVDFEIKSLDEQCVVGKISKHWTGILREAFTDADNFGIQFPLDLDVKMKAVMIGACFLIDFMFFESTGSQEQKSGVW
Chain of UniProt O15067 (O15067 whole entry, looked up): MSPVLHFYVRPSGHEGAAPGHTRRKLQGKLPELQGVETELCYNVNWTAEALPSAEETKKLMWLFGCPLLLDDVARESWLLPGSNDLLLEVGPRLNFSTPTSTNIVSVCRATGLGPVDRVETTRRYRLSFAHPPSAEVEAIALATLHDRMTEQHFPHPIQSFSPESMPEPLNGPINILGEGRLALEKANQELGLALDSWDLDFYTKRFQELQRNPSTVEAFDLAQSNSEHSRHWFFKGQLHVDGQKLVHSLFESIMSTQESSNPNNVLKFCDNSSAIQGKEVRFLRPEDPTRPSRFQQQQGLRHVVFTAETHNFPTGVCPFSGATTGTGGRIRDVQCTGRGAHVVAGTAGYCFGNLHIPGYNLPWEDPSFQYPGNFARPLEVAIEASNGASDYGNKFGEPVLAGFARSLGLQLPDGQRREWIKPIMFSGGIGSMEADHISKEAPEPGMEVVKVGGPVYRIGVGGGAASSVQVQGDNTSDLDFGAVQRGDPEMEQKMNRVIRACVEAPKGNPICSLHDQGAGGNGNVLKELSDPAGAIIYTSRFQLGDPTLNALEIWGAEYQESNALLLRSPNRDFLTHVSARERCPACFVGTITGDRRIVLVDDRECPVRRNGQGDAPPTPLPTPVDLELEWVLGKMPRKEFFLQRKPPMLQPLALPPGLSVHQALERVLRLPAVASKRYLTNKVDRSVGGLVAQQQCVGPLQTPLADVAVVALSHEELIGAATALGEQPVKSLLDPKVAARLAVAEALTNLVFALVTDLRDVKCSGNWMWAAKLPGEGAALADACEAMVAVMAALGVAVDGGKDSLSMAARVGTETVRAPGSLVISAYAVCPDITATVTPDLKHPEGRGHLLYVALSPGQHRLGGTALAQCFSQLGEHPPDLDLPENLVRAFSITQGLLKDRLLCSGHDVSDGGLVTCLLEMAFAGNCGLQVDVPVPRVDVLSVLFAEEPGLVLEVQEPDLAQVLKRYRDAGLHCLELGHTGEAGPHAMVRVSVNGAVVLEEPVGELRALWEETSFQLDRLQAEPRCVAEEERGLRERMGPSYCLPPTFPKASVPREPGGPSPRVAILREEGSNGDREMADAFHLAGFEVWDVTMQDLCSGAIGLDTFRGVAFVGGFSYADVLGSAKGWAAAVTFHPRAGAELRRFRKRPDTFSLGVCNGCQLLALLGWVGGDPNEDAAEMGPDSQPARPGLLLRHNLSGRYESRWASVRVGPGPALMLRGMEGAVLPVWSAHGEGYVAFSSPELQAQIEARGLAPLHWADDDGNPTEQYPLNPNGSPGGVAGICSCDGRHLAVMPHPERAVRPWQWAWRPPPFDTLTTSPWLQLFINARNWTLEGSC
Chain of UniProt P10644 (P10644 whole entry, looked up): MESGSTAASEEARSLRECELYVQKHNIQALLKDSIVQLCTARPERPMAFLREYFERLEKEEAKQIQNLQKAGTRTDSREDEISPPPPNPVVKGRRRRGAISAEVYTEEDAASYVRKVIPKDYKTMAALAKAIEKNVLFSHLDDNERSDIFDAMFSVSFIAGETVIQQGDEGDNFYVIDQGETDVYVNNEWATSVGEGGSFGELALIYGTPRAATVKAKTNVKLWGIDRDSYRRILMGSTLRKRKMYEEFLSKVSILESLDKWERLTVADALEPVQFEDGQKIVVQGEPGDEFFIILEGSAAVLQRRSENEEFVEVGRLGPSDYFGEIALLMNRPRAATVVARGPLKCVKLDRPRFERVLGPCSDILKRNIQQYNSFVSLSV
Chain of UniProt Q9UG56 (Q9UG56 whole entry, looked up): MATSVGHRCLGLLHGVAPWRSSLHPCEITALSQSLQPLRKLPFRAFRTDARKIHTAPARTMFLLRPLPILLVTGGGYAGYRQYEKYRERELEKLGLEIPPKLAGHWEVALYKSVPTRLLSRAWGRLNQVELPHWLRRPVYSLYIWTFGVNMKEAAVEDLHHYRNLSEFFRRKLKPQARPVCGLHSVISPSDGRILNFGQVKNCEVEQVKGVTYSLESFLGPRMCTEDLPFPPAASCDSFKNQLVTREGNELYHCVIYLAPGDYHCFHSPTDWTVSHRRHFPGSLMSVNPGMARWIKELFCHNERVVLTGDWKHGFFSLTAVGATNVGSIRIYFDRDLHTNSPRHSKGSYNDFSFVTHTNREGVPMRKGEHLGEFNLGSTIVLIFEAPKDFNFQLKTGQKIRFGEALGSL
Chain of UniProt P28065 (P28065 whole entry, looked up): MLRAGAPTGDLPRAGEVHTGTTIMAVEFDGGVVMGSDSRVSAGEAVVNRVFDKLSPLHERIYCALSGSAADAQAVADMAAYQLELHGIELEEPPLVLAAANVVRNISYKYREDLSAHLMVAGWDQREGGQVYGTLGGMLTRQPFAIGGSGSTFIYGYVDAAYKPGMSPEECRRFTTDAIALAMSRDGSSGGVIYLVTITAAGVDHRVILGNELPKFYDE
Chain of UniProt Q08752 (Q08752 whole entry, looked up): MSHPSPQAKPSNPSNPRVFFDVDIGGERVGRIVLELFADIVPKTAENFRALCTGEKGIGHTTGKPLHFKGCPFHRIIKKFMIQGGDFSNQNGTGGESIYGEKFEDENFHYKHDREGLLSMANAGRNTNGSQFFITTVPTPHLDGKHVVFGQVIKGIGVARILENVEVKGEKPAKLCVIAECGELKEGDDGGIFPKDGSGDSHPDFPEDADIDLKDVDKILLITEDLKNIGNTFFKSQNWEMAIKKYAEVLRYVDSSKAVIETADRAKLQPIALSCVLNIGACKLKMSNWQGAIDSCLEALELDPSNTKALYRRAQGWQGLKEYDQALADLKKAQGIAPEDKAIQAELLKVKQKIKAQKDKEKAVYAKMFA

| Target | log2 fold change [1] | log2 fold change [2] | log2 fold change [3] | log2 fold change [4] | log2 fold change [5] | log2 fold change [6] | log2 fold change [7] | log2 fold change [8] | log2 fold change [9] | log2 fold change [10] |
| --- | --- | --- | --- | --- | --- | --- | --- | --- | --- | --- |
| POLR2D (UniProt O15514) | -0.153 | -0.048 | 0.138 | 0.204 | 0.06 | 0.087 | -0.049 | -0.011 | 0.058 | 0.064 |
| PPID (UniProt Q08752) | 0.114 | 0.111 | -0.01 | -0.021 | 0.075 | 0.007 | 0.095 | 0.021 | -0.076 | -0.118 |
| PTTG1IP (UniProt P53801) | -0.011 | -0.06 | -0.039 | -0.001 | 0.026 | 0.033 |  | -0.082 | 0.037 | 0.01 |
| RAB11FIP1 (UniProt Q6WKZ4) | 0.004 | 0.074 | 0.078 | -0.039 | 0.02 | -0.004 | 0.031 | 0.009 | -0.049 | 0.027 |
| PIK3C3 (UniProt Q8NEB9) | -0.005 | -0.004 | -0.157 | -0.005 | 0.011 | 0.087 | -0.007 | 0.048 | -0.024 | 0.06 |
| PRKAR1A (UniProt P10644) | 0.078 | -0.084 | -0.037 | -0.027 | 0.116 | 0.018 | 0.066 | 0.139 | 0.128 | -0.017 |
| PARP16 isoform 3 (UniProt Q8N5Y8) | 0.025 | 0.049 | -0.055 | -0.018 | -0.029 | 0.102 |  | -0.013 | -0.026 | 0.067 |
| PFAS (UniProt O15067) | -0.011 | 0.141 | 0.066 | 0.205 | 0.034 | -0.22 | 0.087 | 0.068 | -0.01 | -0.146 |
| PEX7 (UniProt O00628) | 0.021 | 0.034 | 0.034 | 0.276 (active) | 0.08 | -0.117 | 0.039 | -0.041 | -0.031 | 0.063 |
| PPIL4 (UniProt Q8WUA2) | 0.011 | 0.056 | -0.049 | 0.043 | -0.023 | 0 | 0.04 | -0.009 | -0.06 | -0.044 |
| PRKCE (UniProt Q02156) | -0.076 | 0.107 | 0.111 | 0.057 | 0.06 | 0.057 |  | 0.004 | -0.019 | -0.095 |
| PISD (UniProt Q9UG56) | -0.021 | -0.055 | 0.026 | 0.089 | 0.034 | 0.023 | 0.02 | 0.058 | 0.009 | -0.004 |
| PSMB9 (UniProt P28065) | -0.158 | -0.633 (active) | -0.116 | 0.113 | 0.174 | -0.142 |  | -0.006 |  |  |
| POLR3B (UniProt Q9NW08) | -0.022 | -0.027 | -0.003 | -0.09 | 0.004 | 0.022 | 0.025 | -0.018 | 0.194 | -0.088 |
| PYGL (UniProt P06737) | -0.012 | -0.008 | 0.001 | 0.037 | 0.047 | -0.007 | -0.02 | 0.008 | -0.004 | 0.08 |
| PLA2G15 (UniProt Q8NCC3) | 0.064 | 0.004 | 0.038 | -0.02 | 0.026 | 0.035 | -0.007 | 0.021 | 0.01 | 0.052 |
| PIK3CD (UniProt O00329) | -0.044 | -0.224 | 0.095 | 0.181 | 0.114 | 0.241 | -0.052 | -0.063 | -0.077 | -0.013 |
| PPP1R35 (UniProt Q8TAP8) | 0.137 | -0.064 | -0.038 | 0.029 | 0.01 | 0.034 | 0.021 | -0.031 | 0.009 | 0.001 |
| PEX13 (UniProt Q92968) | 0.026 | 0.03 | 0.026 | 0.009 | 0.048 | 0.073 | -0.01 | 0.005 | 0.038 | 0.036 |
| PIKFYVE (UniProt Q9Y2I7) | -0.174 | 0.111 | 0.082 | 0.082 | -0.007 | 0.075 | 0.04 | -0.014 | 0.037 | -0.108 |
| PLSCR1 (UniProt O15162) | -0.023 | 0.03 | 0.089 | 0.077 | -0.004 | 0.022 | 0.061 | -0.04 | -0.008 | 0.05 |
| PUF60 (UniProt Q9UHX1) | -0.011 | 0.172 | -0.005 | 0.014 | -0.071 | -0.026 | 0.013 | 0.02 | -0.072 | -0.141 |
| PMVK (UniProt Q15126) | 0.001 | -0.518 | 0.006 | 0.042 | 0.052 | -0.045 |  | -0.115 | -0.006 | 0.15 |
